Assay outcomes as filed in PubChem BioAssay.
BCR signal inh = inhibitors of chronic active B-cell receptor signaling; ABC-DLBCL IkBa-CBG/CBR reporter, luminescence ratio, 4 h; 0.05% of 340,000 active; Potency, µM (top dose mostly 46.1 µM), inactives show at the highest dose activity change, negative = inhibition, most hits filed as inhibitors; active means well fitted inhibition curve with a large enough effect in the signal ratio, with a control signal flat, not every such curve was filed as active; inconclusive means small, poorly fitted or top-dose-only effect, or effect the other way, or a change in a side signal; the % refers to the signal ratio;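 further: plate controls were basal doxycycline-induced cells for no effect and cells given 10 µM MG132 for full effect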
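Compounds up to 46 uM were incubated four hours with TMD8 cells whose green CBG68 luciferase is fused to IkappaBalpha; red CBR luminescence normalised the signal, and concentration-effect curves were fitted to fusion, red and ratio data.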
GLS inhibitor = blocks human kidney-isoform glutaminase activity; Potency, µM (top dose mostly 45.5 µM), inactives show at the top dose activity change, negative = inhibition, hits mostly inhibitors; O94925; AID 624170; GLS enzymatic activity, qHTS titration; 0.21% of 410,000 active
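Coupled fluorescence readout: glutamate oxidase/HRP/Amplex Red detect glutamate formed by hKGA from L-glutamine (1 mM solution added). Buffer 45 mM KH2PO4 pH 8.2, 0.02% Tween-20; reads at t0 and 30 min RT.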
B2AR arrestin = beta2AR (human) beta-arrestin recruitment activity; P07550; beta-arrestin recruitment to beta2AR, cell-based reporter; Potency, µM (top dose mostly 46.1 µM), inactives show at the top dose activation, most hits filed as activators; 0.02% of 330,000 active; AID 492947;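 further: 0% = DMSO controls and full agonism = EC100 isoproterenol or metaproterenol; nearly all actives have a fitted effect of over 65% in size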
Target sequence (P07550 whole entry, looked up): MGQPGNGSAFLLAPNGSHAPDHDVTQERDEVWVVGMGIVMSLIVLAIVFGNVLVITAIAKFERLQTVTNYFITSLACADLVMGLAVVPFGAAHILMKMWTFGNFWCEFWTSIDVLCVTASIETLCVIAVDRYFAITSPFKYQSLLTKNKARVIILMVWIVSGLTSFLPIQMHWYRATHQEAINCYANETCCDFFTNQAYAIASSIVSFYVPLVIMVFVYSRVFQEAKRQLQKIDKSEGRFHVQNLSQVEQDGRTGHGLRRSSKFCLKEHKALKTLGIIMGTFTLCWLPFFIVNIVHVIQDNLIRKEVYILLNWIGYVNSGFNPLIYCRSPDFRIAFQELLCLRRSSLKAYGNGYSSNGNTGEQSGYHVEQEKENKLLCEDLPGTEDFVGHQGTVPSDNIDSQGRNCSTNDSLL
Pin1 inh = blocks the human prolyl isomerase Pin1; Pin1 FP peptide displacement, HiFluor488, 10 min; Potency, µM (doses to about 115 µM), for the others: at the top dose activity, negative = inhibition, most hits filed as inhibitors; 0.009% of 390,000 active; active means well fitted inhibition curve with a large enough effect in the polarisation, with a control signal flat, not every such curve was filed as active; inconclusive means small, poorly fitted or top-dose-only effect, or effect the other way, or a change in a side signal; inactive means no such curve, though single readings can be large or run the other way; the % refers to the polarisation
Target sequence (Q13526 whole entry, looked up): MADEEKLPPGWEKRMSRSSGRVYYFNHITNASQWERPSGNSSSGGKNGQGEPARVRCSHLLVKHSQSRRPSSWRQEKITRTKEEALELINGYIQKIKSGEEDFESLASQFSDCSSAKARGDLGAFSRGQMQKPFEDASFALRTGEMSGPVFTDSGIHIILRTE
Tb PGK inh = blocks T. brucei phosphoglycerate kinase; P07378; PGK/GAPDH coupled, Kinase-Glo luminescence, 60 min; Potency, µM (highest dose often 57.5 µM), without a hit: top-dose activity change, negative = inhibition, actives largely listed as inhibitors; 0.043% of 380,000 active; further: nearly all actives have a fitted effect of over 60% in size
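Luminescent ATP detection (Kinase-Glo Plus) follows a 60-minute room-temperature incubation, with wells lacking PGK as controls. Buffer: 100 mM TEA (pH 7.6), 5 mM MgCl2, 0.01% Tween-20. Coupling enzyme GAPDH (100 nM final) supplies unstable 1,3-BPG in-well.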
Tb PFK block = blocks T. brucei phosphofructokinase | O15648 | T. brucei PFK, ADP-Glo luminescence | Potency, µM (titrated, usually from 57.5 µM), inactives show at the highest dose activity, negative = inhibition, usual class: inhibitors | 0.17% of 330,000 active;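 further: 0% = uninhibited 1x PFK enzyme wells and -100% = no-enzyme wells; nearly all actives have a fitted effect of over 60% in size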
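Activity is normalized to no-enzyme wells (full inhibition) and 1.25 nM enzyme wells (no inhibition). Reaction: 0.5 mM F6P, 0.1 mM ATP, 45 min RT, ADP-Glo luminescence; concentration-response curves fitted and classed by quality.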
Numbers without * were called inactive; ! = not active in a repeat. Compounds with a hit are over-represented: about 0.42% of the library has one in this group of screens. Unless noted, the call rests on the fitted dose curve; in most records, active means well fitted curve in the direction sought with a large enough effect; inconclusive means small, poorly fitted or top-dose-only effect, or another doubt; inactive means no such curve, though single readings can be large; an effect the other way counts as inactive or inconclusive. Unless noted, on the % scale 0 is the no-effect control and ±100 the full control effect; potency means the concentration at half of the fitted maximal effect.

How did COc1ccccc1NS(=O)(=O)c1ccc2c(c1)CCC(=O)N2 do in these assays?
Pin1 inh: -6%

How did N#C/C(=C\c1cccc(NC(=O)c2ccccc2Cl)c1)C(=O)NCCc1ccccc1 do in these assays?
BCR signal inh: 21µM*; GLS inhibitor: -4%; B2AR arrestin: 5%; Pin1 inh: 38%; Tb PGK inh: -4%; Tb PFK block: -7%

How did Cc1cc(N2C(=O)c3ccccc3C2=O)n[nH]1 do in these assays?
Pin1 inh: -6%

Results for CCN(CC)C(=O)c1ccc(-c2nnc(Nc3cccc(O)c3)c3ccccc23)cc1 ?
BCR signal inh: -10%; GLS inhibitor: 19%; B2AR arrestin: 0%; Pin1 inh: -6%; Tb PGK inh: inactive; Tb PFK block: -3%

Results for COc1ccc(Cn2c(=O)c3[nH]cnc3n(-c3ccccc3C)c2=O)cc1 ?
BCR signal inh: 16µM*; GLS inhibitor: -12%; B2AR arrestin: -1%; Pin1 inh: -4%; Tb PGK inh: -3%; Tb PFK block: -2%

How did COc1cc(/C=C2\SC(=O)N(CC(=O)Nc3ccc(C)cc3)C2=O)cc(Cl)c1OCC(=O)O do in these assays?
BCR signal inh: inconclusive; GLS inhibitor: 7.1µM*; B2AR arrestin: 0%; Tb PGK inh: inconclusive; Tb PFK block: -21%

Results for COc1ccc(C2c3ccc(OCc4ccccc4)cc3Oc3ncn(CCN4CCOCC4)c(=N)c32)cc1OC (stereo not given) ?
Pin1 inh: -1%

What do the screens show for `N#Cc1nc(Nc2cccc(-c3ccccc3)c2)nc(NC2CCCC2)n1`?
Pin1 inh: 12%

Results for COc1cc(/C=N/n2c(-c3ccccc3)n[nH]c2=S)ccc1O ?
BCR signal inh: inconclusive; GLS inhibitor: -27%; B2AR arrestin: -1%; Pin1 inh: -3%; Tb PGK inh: -7%; Tb PFK block: 3%

What do the screens show for `N#CNc1nc(O)cc(=O)[nH]1`?
BCR signal inh: 0%; GLS inhibitor: -34%; B2AR arrestin: 0%; Pin1 inh: 3%; Tb PGK inh: 28µM*; Tb PFK block: 13%

How did Cn1c(=O)n(Cc2ccccc2Cl)c2ccccc21 do in these assays?
BCR signal inh: inconclusive; GLS inhibitor: -10%; B2AR arrestin: 0%; Pin1 inh: -2%; Tb PGK inh: 4%; Tb PFK block: 0%

How did Oc1ccc(/C=N/N2CCN(C3c4ccccc4-c4ccccc43)CC2)cc1 do in these assays?
BCR signal inh: 2%; GLS inhibitor: inconclusive; B2AR arrestin: 0%; Pin1 inh: 1%; Tb PGK inh: inactive; Tb PFK block: 30%

Results for CCCc1nnc2n1N=C(c1ccc(OC)c(OC)c1)CS2 ?
BCR signal inh: 13µM*; GLS inhibitor: -3%; B2AR arrestin: 0%; Pin1 inh: -8%; Tb PGK inh: inactive; Tb PFK block: -3%

How did Cc1nc2c(C(=O)NCc3ccccc3)cnn2c(C)c1Cc1ccc(F)cc1 do in these assays?
BCR signal inh: 9%; GLS inhibitor: 13µM*; Pin1 inh: -3%; Tb PGK inh: -6%

What do the screens show for `O=C(Nc1cccc(Oc2ccc(C(=O)O)c(C(=O)O)c2)c1)c1ccc(-c2ccccc2)cc1`?
BCR signal inh: inconclusive; GLS inhibitor: inconclusive; B2AR arrestin: 0%; Pin1 inh: inconclusive; Tb PGK inh: inconclusive; Tb PFK block: inconclusive

How did COc1cc(/C=N/Nc2cc(C)nc(N)n2)ccc1O do in these assays?
BCR signal inh: -8%; GLS inhibitor: 10µM*; B2AR arrestin: 0%; Pin1 inh: -4%; Tb PGK inh: 0%; Tb PFK block: 0%

What do the screens show for `Cc1ccc(O)c(N=Cc2cc(Cc3ccccc3)cc([N+](=O)[O-])c2O)c1`?
BCR signal inh: -4%; GLS inhibitor: 11µM*; B2AR arrestin: 0%; Pin1 inh: inconclusive; Tb PGK inh: -17%; Tb PFK block: -9%

Results for N#Cc1c2ccc(OCC(=O)NCc3ccco3)cc2n2ccccc12 ?
BCR signal inh: inconclusive; GLS inhibitor: -19%; B2AR arrestin: 0%; Pin1 inh: 13%; Tb PGK inh: -7%; Tb PFK block: 0%

What do the screens show for `COc1ccc(C2=Nn3c(nnc3-c3ccncc3)SC2)cc1`?
BCR signal inh: -11%; GLS inhibitor: -4%; B2AR arrestin: 0%; Pin1 inh: 2%; Tb PGK inh: -5%; Tb PFK block: -6%

How did Oc1ccc(CNc2ccc(F)cc2F)c2cccnc12 do in these assays?
Pin1 inh: 5%

How did O=C(COC(=O)C1CC2C=CC1C2)NCc1ccco1 (stereo not given) do in these assays?
BCR signal inh: 2%; GLS inhibitor: inconclusive; B2AR arrestin: 0%; Pin1 inh: inconclusive; Tb PGK inh: 32µM*; Tb PFK block: inconclusive

How did CCOc1cc(/C=N/NC(=O)c2ccc(=O)n(C)c2)ccc1O do in these assays?
BCR signal inh: 3%; GLS inhibitor: 7.9µM*; B2AR arrestin: -1%; Pin1 inh: 0%; Tb PGK inh: 6%; Tb PFK block: -6%

How did O=[N+]([O-])c1c(NCCCO)cc(Sc2nc3ccccc3s2)c2nonc12 do in these assays?
BCR signal inh: inconclusive; GLS inhibitor: inconclusive; B2AR arrestin: 4%; Pin1 inh: inconclusive; Tb PGK inh: -4%; Tb PFK block: inconclusive

How did C=CCOC(=O)C1=C(C)N=c2s/c(=C3\C(=O)N(CC(=O)O)c4ccccc43)c(=O)n2C1c1ccc(OC)cc1 (stereo not given) do in these assays?
BCR signal inh: 2%; GLS inhibitor: 22µM*; B2AR arrestin: -1%; Tb PGK inh: -4%; Tb PFK block: 3%

How did COc1ccc(-c2cc3nc4n(c(=O)c3s2)CCC4)cc1 do in these assays?
BCR signal inh: -21%; GLS inhibitor: -4%; B2AR arrestin: -1%; Pin1 inh: -1%; Tb PGK inh: -7%; Tb PFK block: -18%

How did O=C1c2ccccc2C(=O)N1c1cccc2ncccc12 do in these assays?
Pin1 inh: -12%

Results for COc1ccc(C(=O)N(Cc2ccccc2)Cc2ccccc2)cc1COc1ccc(NC(C)=O)cc1 ?
Pin1 inh: 2%

How did Cc1cccc2cc(/C=C3\N=C(c4ccccc4)OC3=O)c(N3CCOCC3)nc12 do in these assays?
BCR signal inh: -1%; GLS inhibitor: -7%; B2AR arrestin: 0%; Pin1 inh: 76µM*; Tb PGK inh: -10%; Tb PFK block: 4%
